In PubChem BioAssay:
Active and inactive are the calls of the source. No rule for the calls is given here.

The compounds below were run against Pantothenate synthetase (Mycobacterium tuberculosis (strain ATCC 25618 / H37Rv)) (UniProt P9WIL5) (assay: Recombinant Mtb pantothenate synthetase (PanC) inhibitors, coupled enzyme, confirmatory (AID 375;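 also: 0% = full reaction with vehicle and 100% = no enzyme background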)). Conditions: coupled enzyme assay; at 10 µM, active compounds read high.
Pantothenate synthetase (Mycobacterium tuberculosis (strain ATCC 25618 / H37Rv)), sequence (P9WIL5 whole entry, looked up): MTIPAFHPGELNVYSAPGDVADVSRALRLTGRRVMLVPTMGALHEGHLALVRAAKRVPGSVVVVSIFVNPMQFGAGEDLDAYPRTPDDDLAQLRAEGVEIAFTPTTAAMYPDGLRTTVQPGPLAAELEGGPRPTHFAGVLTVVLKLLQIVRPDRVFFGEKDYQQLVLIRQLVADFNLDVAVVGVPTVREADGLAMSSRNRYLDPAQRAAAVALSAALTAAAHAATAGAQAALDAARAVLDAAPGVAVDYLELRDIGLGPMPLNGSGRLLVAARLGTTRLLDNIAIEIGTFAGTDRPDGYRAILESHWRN

Structure (SMILES) | inhibition
C#CC(CO)N(CCN(Cc1ccccc1)C(C#C)CO)Cc1ccccc1 (stereo not given) | 9% (inactive)
Cc1cc(N2CCN(c3ccccn3)CC2)n2nc(C)nc2n1 | 1% (inactive)
Cc1ccccc1N(C)S(=O)(=O)c1ccc2[nH]cc(C(=O)NCC3CCCO3)c(=O)c2c1 (stereo not given) | 10% (inactive)
COc1cc(Cl)c(C)cc1NC(=O)COC(=O)c1cnc(C)cn1 | 0% (inactive)
Cc1cc2nc3c(nc2cc1C)C1(C(=O)O)CCC3(C)C1(C)C (stereo not given) | 0% (inactive)
COc1ccc(CCNC(=O)C2CCN(S(=O)(=O)c3cc(OC)ccc3OC)CC2)cc1 | 0% (inactive)
CCCCc1nc2ccccc2n2cc3c(=O)n(C)c(=O)n(C)c3c12 | 0% (inactive)
O=C(c1cccnc1)N1CCN(C(=O)c2ccccc2F)CC1 | 4% (inactive)
COc1ccc(CCNS(=O)(=O)c2ccc3c(c2)OCCO3)cc1 | 0% (inactive)
CCOC(=O)C1C(=O)N(C(=O)c2ccc(OC)cc2)CC1c1ccccc1 (stereo not given) | 0% (inactive)
Cc1cc(NC(=O)CSc2nnc(C3CC3)n2C)no1 | 0% (inactive)
CC1C/C=C/C=C/C=C/C=C/C(O[C@@H]2O[C@H](C)[C@@H](O)[C@H](N)[C@@H]2O)CC2OC(O)(CC(O)CC3OC3/C=C/C(=O)O1)CC(O)C2C(=O)O (stereo not given in full) | 5% (inactive)
Cc1cccc(NC(=O)c2ccc(S(=O)(=O)N(C)C)cc2)n1 | 0% (inactive)
CN(C)S(=O)(=O)Nc1ccccc1C(N)=O | 0% (inactive)
O=C(CN1CCC(n2nnc3cc(F)ccc32)CC1)Nc1ccc2c(c1)CCC2 | 0% (inactive)
CC1=C(c2ccc(Cl)cc2)[N+](=O)C(C)(C)N1[O-] | 0% (inactive)
O=C(CN1C(=O)c2ccccc2C1=O)NCC1COc2ccccc2O1 (stereo not given) | 0% (inactive)
C/C(=C\c1cc(C(=O)O)c(C)o1)CO | 0% (inactive)
CCOc1cc(S(=O)(=O)NCc2ccc3c(c2)OCO3)ccc1F | 2% (inactive)
Cc1nnc(NC(=O)CSc2cn(CCNC(=O)c3ccccc3)c3ccccc23)s1 | 0% (inactive)

Structure (SMILES) | inhibition
COc1ccc(-c2nn3c(-c4cccc(C)c4)nnc3s2)cc1OC | 4% (inactive)
O=C(O)c1cccc(NS(=O)(=O)c2ccc3nnn(O)c3c2)c1 | 0% (inactive)
COc1ccccc1-n1c(=O)[nH]c2c(C(N)=O)nc(-c3cccnc3)nc21 | 0% (inactive)
CC(C)NCC(O)COc1ccc(CCOCC2CC2)cc1 (stereo not given) | 0% (inactive)
CS(=O)(=O)Nc1ccc([N+](=O)[O-])cc1Oc1ccccc1 | 0% (inactive)
O=C(C1CCCCC1)N1CCC(c2nc3c(nnn3Cc3c(F)cccc3Cl)c(=O)[nH]2)CC1 | 0% (inactive)
COc1ccc(C)cc1S(=O)(=O)N(CC(=O)O)c1ccccc1 | 0% (inactive)
O=C(c1ccco1)N1CCN(C(=O)C2CCN(S(=O)(=O)c3cccc4nsnc34)CC2)CC1 | 10% (inactive)
CN1CCN(c2nc3c(c(=O)[nH]c(=O)n3C)n2CCSc2nc3ccccc3s2)CC1 | 8% (inactive)
O=C(c1ccco1)N1CCN(c2ccc(Cl)cc2)CC1 | 5% (inactive)
O=C(COc1ccccc1)Nc1ccccc1N1CCN(c2ccccc2)CC1 | 2% (inactive)
c1ccc2c(c1)Cc1cc(CN3CCOCC3)ccc1-2 | 3% (inactive)
CCOC(=O)CSc1nnc(CNC(=O)c2cccs2)n1-c1cc(OC)ccc1OC | 1% (inactive)
Cc1ccc(NC(=O)c2ccccc2F)nc1 | 2% (inactive)
O=C1CCCc2c1cc(C(=O)NCc1ccco1)c(=O)n2-c1ccc(Cl)cc1 | 9% (inactive)
CCCc1ccccc1OCCNC(C)=O | 3% (inactive)
O=C(Cn1[nH]c(=O)c2ccccc2c1=O)OCC(=O)N1CCCc2ccccc21 | 5% (inactive)
Cn1c(=O)[nH]c(=O)c2c1nc(NCCCn1ccnc1)n2Cc1cccc(Br)c1 | 0% (inactive)
CCOC(=O)Nc1sc(=S)n(C)c1C | 9% (inactive)
C[N+]12CCC(CC1)C(OC(=O)C(O)(c1ccccc1)c1ccccc1)C2 (stereo not given) | 0% (inactive)
